Source: PubChem
An excerpt weighted towards active compounds, which were near 22% of everything screened.
CYP2C19 activ: cytochrome P450 2C19 (human) activation; recombinant CYP2C19, luciferin-H EGE luminescence; stronger effect = higher value; 0 = fully inhibited enzyme, 1 = untreated enzyme; AID 1025; P33261; activation factor at 5 µM; 96,000 tested, under 10 active;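 active = activation factor of at least 2 at 5 µM in the primary screen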
CYP2C19 inh: blocks human cytochrome P450 2C19; AID 778; inhibition, % at 5 µM; 21% of 96,000 active; CYP2C19 Supersomes, luciferin-H EGE luminescence, 30 min;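 active = CYP2C19 inhibition above a set limit at 5 µM in the primary screen, cut at about 50% in these data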
Measles CPE: protection of cells from measles virus. Measles virus-infected cells, CPE protection, absorbance. protection (pct of control), % at 4 µM. 1.5% of 140,000 active. AID 841; in the data active = protection mostly above about 24%, no sharp cut-off; inactive = mostly below about 26%
CYP2C9 inh: blocks human cytochrome P450 2C9; P11712; CYP2C9 Supersomes, luciferin-H conversion, luminescence; inhibition, % at 5 µM; 20% of 96,000 active; AID 777;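 active = blocking of liver enzyme CYP2C9 beyond about 50% at 5 µM, limit read from the data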
Target sequence (P11712 whole entry, looked up): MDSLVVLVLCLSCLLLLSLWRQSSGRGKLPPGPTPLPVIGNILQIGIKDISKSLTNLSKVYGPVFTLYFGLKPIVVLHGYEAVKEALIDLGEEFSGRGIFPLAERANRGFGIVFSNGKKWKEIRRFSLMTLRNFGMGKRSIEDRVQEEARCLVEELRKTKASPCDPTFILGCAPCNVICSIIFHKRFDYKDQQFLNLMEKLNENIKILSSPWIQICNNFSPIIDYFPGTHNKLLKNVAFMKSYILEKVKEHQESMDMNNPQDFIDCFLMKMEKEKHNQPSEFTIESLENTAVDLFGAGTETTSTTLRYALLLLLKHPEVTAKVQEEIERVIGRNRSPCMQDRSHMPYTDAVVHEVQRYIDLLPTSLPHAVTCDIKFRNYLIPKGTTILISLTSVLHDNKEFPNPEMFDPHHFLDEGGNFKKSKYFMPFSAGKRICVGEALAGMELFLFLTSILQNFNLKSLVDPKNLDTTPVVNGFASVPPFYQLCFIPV
CYP2C9 activ: CYP2C9 (human) activation; P11712; recombinant CYP2C9, luciferin-H conversion, luminescence; stronger effect = higher value; factor 1 = untreated enzyme, 0 = blocked; activation factor at 5 µM; 1.4% of 96,000 active; AID 1024;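 active = activation factor of 2 or more for CYP2C9 at a 5 µM dose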
A number is an active result; – = inactive; · = no result given.

SMILES | CYP2C19 activ | CYP2C19 inh | Measles CPE | CYP2C9 inh | CYP2C9 activ
O=C(Nc1cccc(F)c1)C1CCN(C(=O)c2ccc(Br)cc2)CC1 | – | 90.1 | – | 92.9 | –
O=C(c1oc(=O)c2ccccc2c1-c1ccccc1)N1CCN(C2CCCCC2)CC1 | – | 99 | – | 70 | –
COc1ccc(CCNC(=O)CSc2ccc(-c3ccccc3)nn2)cc1OC | – | 70.7 | – | – | –
CC1(C)C2CCC1(C)C(NC1=NCCC1)C2 (configuration not stated) | – | – | – | – | –
CC1Cc2ccccc2N1c1ncnc2c1nnn2Cc1ccccc1Cl (configuration not stated) | · | · | – | · | ·
Cc1noc(N)c1C(=O)Nc1ccc(F)c(Cl)c1 | – | – | – | – | –
Cc1cc2cc3c(cc2nc1SCC(=O)Nc1nc(C)c(C)s1)OCO3 | – | – | – | – | –
O=C(CN(c1ccc2c(c1)OCCO2)S(=O)(=O)c1ccccc1)NCc1ccco1 | – | 70.7 | – | 61.5 | –
Cc1nc(NC(=O)C(Cl)Cl)sc1C(=O)N(C)C | · | · | – | · | ·
O=C(O)C1CCN(S(=O)(=O)c2ccc(Oc3ccccc3)cc2)CC1 | – | – | – | – | –
Cc1cccc(N(CC(=O)NCc2ccc3c(c2)OCO3)C(=O)CCC(=O)Nc2ccccn2)c1C | – | 82 | – | 59 | –
O=C(O)C1C2CCC(O2)C1C(=O)Nc1cccc(F)c1 (configuration not stated) | – | – | – | – | –
Cc1cccc2nc(CSc3ccccc3C(=O)O)cn12 | · | · | 54 | · | ·
COCCNC(=O)C(C)N(c1ccc(Oc2ccccc2)cc1)S(C)(=O)=O (configuration not stated) | – | 53 | – | – | –
Nc1cc(N)nc(SCC(=O)N2CCc3ccccc32)n1 | – | – | – | – | 2.5
COc1ccc2nc(NC(C)=O)sc2c1 | – | – | – | – | –
O=C(Nc1cccc(C(=O)N2CCOCC2)c1)c1ncn[nH]1 | – | – | – | – | –
COc1ccc(Cn2nnnc2C(c2cc3ccc(OC)cc3[nH]c2=O)N2CCC(C)CC2)cc1 (configuration not stated) | – | – | – | – | –
Cc1ccc(-c2nnc(SCc3ccc(C#N)cc3)n2Cc2ccco2)cc1 | – | – | – | – | –
CN1CCN(S(=O)(=O)c2cccc(S(=O)(=O)c3cccc(S(=O)(=O)N4CCN(C)CC4)c3)c2)CC1 | – | – | – | 80.3 | –
COc1ccc(C2CC(=O)NC3=C2C(=O)CCC3)cc1Cl (configuration not stated) | – | – | – | – | –
COC(=O)CC1C(=O)NC2CCCCC2N1C(=O)c1ccccc1 (configuration not stated) | – | – | – | – | –
C=CCNC(=O)CCCc1ccccc1 | – | 67.2 | – | – | –
COc1ccc(NC(=O)C2CC(c3ccc(OC)c(OC)c3)=NO2)cc1OC (configuration not stated) | – | – | – | – | –
C=CCn1c(-c2cccc(Cl)c2)n[nH]c1=S | – | – | – | – | –
SMILES | CYP2C19 activ | CYP2C19 inh | Measles CPE | CYP2C9 inh | CYP2C9 activ
O=c1c2ccccc2nc(SCc2cc(F)cc3c2OCOC3)n1Cc1ccco1 | – | – | – | – | –
O=C1CC(NNc2ccccc2)C(=O)N1c1ccccc1 (configuration not stated) | · | · | – | · | ·
Cc1cccc(-n2nnc(C(=O)NCc3ccc4c(c3)OCO4)c2N)c1 | – | – | – | – | –
CCOC(=O)COC(=O)c1ccc(Oc2cc(C)nc(SC)n2)cc1 | · | · | – | · | ·
Cn1c(CCCNC(=O)c2ccccc2)nc2ccccc21 | – | – | – | – | 2.4
O=C(CSc1nnc(Nc2ccccc2)s1)NCCN1C(=O)CSC1=O | · | · | – | · | ·
COc1ccc2c(c1)C(NC(C)=O)C(=O)N2C (configuration not stated) | – | – | – | – | –
Cc1cc(C)c2nc(N3CCCC(C(=O)N4CCN(c5ncccn5)CC4)C3)sc2c1 (configuration not stated) | – | – | – | – | –
COc1ccc(-c2csc(N3C(=O)CNC3=S)n2)cc1 | · | · | – | · | ·
COc1cc(NC(=O)CN2CCC(Cc3ccccc3)CC2)c(C)cc1[N+](=O)[O-] | · | · | 70 | · | ·
CCCOC(=O)NC1CCS(=O)(=O)C1 (configuration not stated) | – | – | – | – | –
CCOC(=O)CC(=O)Nc1nnc(C(C)C)s1 | – | – | – | – | –
O=C(COC(=O)c1ccncc1)Nc1cccc(Cl)c1 | – | 77.5 | – | 87.4 | –
CCCn1c(=O)c(C(=O)Nc2c(C)n(C)n(-c3ccccc3)c2=O)c(O)c2ccccc21 | – | – | · | – | –
COC(=O)c1sc(S(=O)(=O)N2CCN(c3ccc(OC)cc3)CC2)c(C(=O)OC)c1C | – | – | – | – | –
O=C(CN(Cc1ccccc1)C(=O)c1ccco1)NCc1ccc(F)cc1 | – | 84 | – | – | –
Cc1occc1C(=O)N/N=C/c1c[nH]c2ccccc12 | – | – | – | – | –
CCCCOC(=O)c1cc(=O)[nH]c2ccccc12 | – | – | – | – | –
CC(NC(=O)c1ccco1)C(c1cccs1)N1CCN(c2ccccc2)CC1 (configuration not stated) | – | 56 | – | – | –
CCNc1ccc(C(=O)OCC)cc1NC(=O)c1cccc(S(=O)(=O)N2CCOCC2)c1 | – | – | – | 58 | –
CCOC(=O)c1ccc(NC(=O)Nc2ccc(OC)c(OC)c2)cc1 | – | – | – | – | –
CC(=O)N(Cc1ccc2c(c1)OCO2)C1CC(=O)N(CCc2ccccc2)C1=O (configuration not stated) | – | 70 | – | 53 | –
O=C(COC(=O)CNC(=O)C1CCCCC1)Nc1ccc2ccccc2c1 | – | 69 | – | – | –
O=C(N/N=C/c1cccc(OC2CSC2)c1)c1ccccc1O | – | – | – | – | –
Cc1cc2n(c(=O)c1C#N)CCCN2c1ccccc1 | · | · | – | · | ·
SMILES | CYP2C19 activ | CYP2C19 inh | Measles CPE | CYP2C9 inh | CYP2C9 activ
CCCN(CC1CC1)C(=O)COc1ccccc1C(=O)NCc1ccccc1 | – | – | – | – | –
Cc1nn(-c2ccccc2)c(C)c1/C=N/NC(=O)c1cc(C23CC4CC(CC(C4)C2)C3)[nH]n1 | – | – | – | 53 | –
CC(=O)C1=C(c2ccccc2)NC(=S)NC1c1cc(Cl)c(OC(C)C)c(Cl)c1 (configuration not stated) | · | · | – | · | ·
COc1ccc2c(Cl)c(C(=O)NCCCn3ccnc3)sc2c1 | – | 98 | – | 91 | –
COc1ccc(S(=O)(=O)Cc2ccc(C(=O)N3CCOCC3)o2)cc1 | – | – | – | – | –
Cc1ccc(CCNS(=O)(=O)c2ccc(C)cc2)cc1 | – | 52 | – | 55 | –
CCN(CC(=O)NC(=O)NC1CCCCC1)Cc1nc2ccccc2c(=O)[nH]1 | – | – | – | – | –
NC1=NC(c2ccc(Cl)cc2)n2c(nc3ccccc32)N1 (configuration not stated) | – | 88 | – | – | –
Cc1cc(C)c(S(=O)(=O)N2CCCCC2)c(C)c1-n1ncnn1 | – | 69 | – | – | 2.1
CCOC(=O)c1ccc(NC(=O)Nc2ccc(F)cc2)cc1 | – | – | – | 66 | –
